Source: PubChem
The list is not random: actives were taken first. Their share in the collection is about 18%.
Gal4-VP16 FLuc – counter-screen for ROR gamma inhibitors: Gal4-VP16 reporter. Drosophila S2 Gal4-VP16 UAS-luciferase, luminescence, 20 h. Potency, µM (doses to about 53.6 µM), actives largely listed as inhibitors. actives 3.5% (n = 310,000);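 note: Gal4-VP16 expression switched on by copper sulfate through the metallothionein promoter; nearly all actives have a fitted effect of over 50% in size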
IL1B secr inh – inhibitors of inflammasome signaling (IL-1 beta secretion). activity change, % at 57.5 µM. AID 743279. actives 4.7% (n = 360,000). THP-1 LPS/ATP IL-1B secretion, AlphaLISA, 16 h; active compounds read low; in the data active = activity change below about -50%; inconclusive = mostly about -30% to -49%
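Secreted IL-1B measured by AlphaLISA bead assay after 16 h compound exposure of THP-1 cells; compounds (final up to 57.5 uM) added 1 h before LPS (250 ng/mL) and ATP (1.25 mM) stimulation; lower signal means less secretion.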
LDHA block – LDHA (human) enzyme inhibition; activity change, % (values are at about 110 or 230 µM); purified LDHA, NADH/diaphorase-resazurin fluorescence; active compounds read low; actives 0.15% (n = 480,000); P00338; in the data active = activity change below about -30%; inconclusive = mostly about -25% to -30%
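Human LDH5 (2 nM) was incubated with 0.06 mM NADH and 0.2 mM pyruvate for 5 min at room temperature in Tris pH 7.4. Remaining NADH was coupled through diaphorase/resazurin, and resorufin fluorescence was read at 0 and 20 min.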
TDP1 cell noCPT – qHTS for Inhibitors of human tyrosyl-DNA phosphodiesterase 1 (TDP1): qHTS in cells in absence of CPT; actives 15% (n = 420,000); DT40 Tdp1-/- hTDP1 cells, no CPT, ATP luminescence, 48 h; AID 686978, 2013; Potency, µM (highest dose often 46.2 µM), hits mostly inhibitors; note: nearly all actives have a fitted effect of over 55% in size
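A cellular qHTS used chicken DT40 cells lacking endogenous Tdp1 but carrying stably transfected human TDP1. Compounds were applied without camptothecin, and cell growth kinetics were judged by ATP-dependent luminescence after ≥48 hr.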
TDP1 cell CPT – DT40-hTDP1 cell growth loss with CPT; chicken DT40 Tdp1-/-;hTDP1 cells + 20 nM CPT, ATP luminescence, 48 h; Potency, µM (top dose mostly 46.2 µM), most hits filed as inhibitors; actives 12% (n = 420,000); note: nearly all actives have a fitted effect of over 55% in size
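Chicken DT40 Tdp1-/- cells stably complemented with human TDP1 were seeded at 400 cells/well in medium containing 20 nM camptothecin, exposed to pin-transferred compounds, and grown at 37 °C for at least 48 hr. Viability was read as ATP luminescence.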
RORgamma inh – ROR gamma (mouse) transcription inhibition; AID 2551; Potency, µM (highest dose often 53.6 µM), actives largely listed as inhibitors; actives 5.4% (n = 310,000); Drosophila S2 Gal4-RORgamma UAS-luciferase reporter, 20 h; P51450; note: nearly all actives have a fitted effect of over 60% in size
Target sequence (P51450 whole entry, looked up, the tested form may be a part): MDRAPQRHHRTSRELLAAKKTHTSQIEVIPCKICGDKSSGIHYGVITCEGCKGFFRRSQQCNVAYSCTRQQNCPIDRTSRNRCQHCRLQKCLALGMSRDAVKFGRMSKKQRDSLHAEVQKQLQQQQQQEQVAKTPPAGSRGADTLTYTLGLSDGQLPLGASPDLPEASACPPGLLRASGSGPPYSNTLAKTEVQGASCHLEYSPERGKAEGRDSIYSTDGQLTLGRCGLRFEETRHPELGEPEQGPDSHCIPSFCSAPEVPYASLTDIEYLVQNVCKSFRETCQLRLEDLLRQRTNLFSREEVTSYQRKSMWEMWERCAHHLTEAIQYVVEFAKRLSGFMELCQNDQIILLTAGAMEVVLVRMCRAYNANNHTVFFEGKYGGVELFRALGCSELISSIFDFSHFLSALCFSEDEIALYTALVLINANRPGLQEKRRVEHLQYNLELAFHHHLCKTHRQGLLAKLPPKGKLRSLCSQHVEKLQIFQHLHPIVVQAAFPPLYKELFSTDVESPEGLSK
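Read-out: Photinus luciferase luminescence; inhibitors lower reporter signal. Insect Schneider cells with Gal4-ROR gamma fusion under metallothionein promoter, UAS reporter; 700 uM final copper sulfate induction, 20 hr, ambient temperature.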
Numbers stand for hits; - = inactive; ? = inconclusive; . = not tested or not shown; ! = a repeat was not active; [ ] = remark or other dose. Unless noted, calls come from the whole dose curve; as a rule, active = well fitted curve in the direction sought with a large enough effect; inconclusive = small, poorly fitted or top-dose-only effect, or another doubt; inactive = no such curve, though single readings can be large; an effect the other way counts as inactive or inconclusive.

SMILES	Gal4-VP16 FLuc	IL1B secr inh	LDHA block	TDP1 cell noCPT	TDP1 cell CPT	RORgamma inh
COC(=O)c1ccc(OCCOc2ccc(F)cc2)c(OC)c1	.	.	-	.	.	.
CCOc1cccc(C(=O)Nc2ccc(NC(=O)c3ccccc3)c(C)c2)c1	-	-	-	?	?	-[1.91 µM]
COc1ccc(CN2CCN(Cc3ccco3)CC2)c(OC)c1	-	-	-	-	-	-
C=C(C)Cn1c(SCC(=O)Nc2cccc(C)c2)nc2sc3c(c2c1=O)CCCC3	.	.	-	13µM	9.2µM	.
C=C1CCC[C@]2(C)C[C@H]3OC(=O)C(CNC(C)CCCC(C)C)[C@H]3CC12 (some centres not stated)	-	-99	-	21µM	?	-
CCOC(=O)c1c(N)sc(C(=O)Nc2ccccc2)c1C	?	-	-	18µM	?	?
CCOC(=O)c1nn(-c2ccc(C)c(C)c2)c(=O)c2c(N)scc12	-	-	-	?	21µM	-
CCOc1ccccc1CNC(=O)c1cccc(NC(=O)c2nnc(C)s2)c1	.	.	-	.	.	.
CC(=O)N1CCSc2ccc(S(=O)(=O)Nc3cccc(C)c3)cc21	-	-	-	13µM	18µM	?
COc1ccc2c(c1)c(=O)c(C(=O)c1ccccc1)cn2Cc1ccccc1	-	-	-	-	-	-
CCN1C(=O)C(Cc2cc(OC)ccc2OC)c2ccccc21 (configuration not stated)	.	.	-	.	.	.
O=C(Cc1cccc2c(=O)cc(-c3ccccc3)oc12)OCCN1CCOCC1	.	-	-	-	-	.
Cc1ccc2nc(N3CCC(C(=O)N4CCN(c5cccc(C)c5C)CC4)CC3)[nH]c2c1	.	.	-	5.8µM	2.9µM	.
Cc1cccc(C)c1NC(=O)C(c1ccccc1)N1CCC(Cc2ccccc2)CC1 (configuration not stated)	.	-	-	9.2µM	9.2µM	.
COC(=O)C(CC(C)C)NC(=O)CC(c1ccccc1)c1ccccc1 (configuration not stated)	.	.	-	.	.	.
Cn1cnnc1SCc1ccc(C(=O)N=Nc2c(O)n(C)c3ccccc23)cc1	-	-55	-	?	?	-
COc1cc(-c2c(NC(=O)c3ccccc3F)oc3c(C)cccc3c2=O)cc(OC)c1OC	.	.	-	.	.	.
COc1ccc(Cl)cc1NC(=O)CCc1nc(-c2ccccc2F)no1	-	-	-	16.4µM	23.1µM!	-
COc1ccc(C2=NS(=O)(=O)N(C)C(C(=O)Nc3ccc(C)cc3)=C2)cc1	-	-	-	20.6µM	?	?
CCOC(=O)C1CCN(C(=O)Cn2c(-c3cccs3)cc3cc(Cl)ccc32)CC1	.	.	-	21µM	15µM	.
COc1ccc(CN2CCN(Cc3ccc4ccccc4c3)CC2)cc1OC	-	?	-34.2	18.4µM	?	-
COc1ccc(-c2nnc(NC(=O)c3ccc(S(=O)(=O)N4CCc5ccccc5C4)cc3)o2)cc1	0.25µM	-	-	4.5µM	4.5µM	0.13µM
Cc1cc(C)nc(SCC(=O)Nc2ncc(Cc3cccc(Cl)c3Cl)s2)n1	-	-	-	18µM	23µM	-
CC(=O)Nc1cc(F)c(F)cc1NC(=O)c1cc2ccccc2oc1=O	.	.	-	.	.	.
CCc1ccc(C(O)c2ncc(-c3ccc(C(F)(F)F)cc3)[nH]2)cc1 (configuration not stated)	.	-	-	?	?	.
COc1cccc(/C=N/NC(=O)CNC(=O)c2ccc3c(c2)OCCO3)c1O	4.47µM	-	-	?	16.4µM	0.631µM
S=C(Nc1ccc(Cl)cc1)NC1CC2CCCC(C1)N2C1CCCC1 (configuration not stated)	-	-	-	?	?	-
CCOC(=O)c1c(S(=O)(=O)N2CCCC(C(=O)Nc3cccc(CC)c3)C2)c(C)n(CC)c1C (configuration not stated)	.	.	-	?	18µM	.
CCOC(=O)c1cc(NC(=O)/C=C/C(=O)O)cc(C(=O)OCC)c1	.	.	-	.	.	.
CCCNC(=O)Cn1cccc1-c1nc(-c2ccc(F)c(Br)c2)no1	.	.	-	.	.	.
